Consider 40 compounds from PubChem BioAssay (NCI).

Structures are written as SMILES. This is part of a sample that, as a whole, favours compounds with a hit. Of some 83,000 tested, about 20% had one in any assay.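 Treatment: one concentration, 48 hours, 96-well format. Scoring: percent growth, with anything below 10 considered active.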 Calls of active or inactive are those of the source.

The subject of the assay is RPMI-8226 leukemia. The experiment in a line: NCI-60 one-dose screen, 48 h (100 = growth as untreated, 0 = no growth, -100 = all killed). As to conditions: 10 µM. The procedure: Growth inhibition of the RPMI-8226 human tumor cell line is measured as a screen for anti-cancer activity. Cells are grown in 96 well plates and exposed to the test compound for 48 hours. Compounds are tested at a single concentration, which is 10^-5 M for most compounds. The reported endpoint is percent growth (GI% or GIPRCNT), where numbers from 0 - 100% represent growth inhibition, and numbers from -100% - 0 represent cell death. For example, a value of 40 represents 60% growth inhibition. A value of 0 means no net growth occurred over the course of the experiment. A value of -40 indicates 40% of cells at the beginning of the experiment died by the end of the experiment. A value of -100 means all cells are dead at the end of the experiment.
NCI-60 Human Tumor Cell Lines Screen was performed using the standard one-dose NCI protocol, which is described in more detail at https://dtp.cancer.gov/discovery_development/nci-60/default.htm.
Compounds with GIPRCNT values below 10 were considered active. Activity score was based on GIPRCNT using the following formula: […]
Score is 0 for GIPRCNT values of 100 or above, 50 for GIPRCNT values of 0, and 100 for GIPRCNT values of -100.
Regarding `CNS(=O)(=O)Oc1ccc(-c2sc3cc(OS(=O)(=O)NC)ccc3c2C(=O)c2ccc(OCCN3CCCCC3)cc2)cc1`, the growth was 35.9% (inactive).
For the compound `O=C(O)c1ccc(-n2cc(CNc3ccc(Oc4ccccc4)cc3)c(-c3ccccc3)n2)cc1`, the growth is 73% (inactive).
As for `O=C(Nc1cccc2c1CCCC2)c1cc2ccccc2cc1O`, the growth was 8.51% (active).
Regarding `CCOC(=O)c1cc(C(=O)c2cc(OC)cc(OC)c2)n2nc(C)ccc12`, the growth is 12.2% (inactive).
Turning to `O=C(CSc1nccc(Nc2cccc3ccccc23)n1)c1ccc(Cl)cc1`, the growth was 80% (inactive).
For `OCC1OC(n2cnc3c(NCc4ccco4)ncnc32)C(O)C1O` (stereo not given), the growth is 50.8% (inactive).
For the compound `CCCCCCCCCCCC[n+]1c(C)cc(N)c2ccccc21`, the growth was -28.4% (active).
Consider `CN1C(=O)C2(Nc3cc(Cl)ccc3S2)c2cc(Cl)ccc21` (stereo not given), for which the growth is 80.4% (inactive).
To `Nc1ccc(/C=N/Nc2ccnc3c(O)cccc23)c2cccnc12` belongs 31.8% (inactive).
For `OCCn1cccn1`, the growth was 98.2% (inactive).
In the case of `Cc1ccc(C(C)C)c(O)c1NC(=O)OC(C)C`, the growth is 102% (inactive).
The value for `C#C[C@]1(O)CCC2C3CCc4cc(OC5CCCC5)ccc4C3CC[C@@]21C` (stereo not given in full) was 80.4% (inactive); that for `COc1ccc(-c2n[nH]nc2-c2cc(OC)c3c(c2OC)OCO3)cc1` was 25.1% (inactive).
Consider `CCOC(=O)c1cocc1C(=O)O`, for which the growth is 114% (inactive).
The value for `C=CCn1c(SCC(=O)Nc2ccc(C(=O)/C=C/c3cc(OC)c(OC)c(OC)c3)cc2)nnc1-c1cc(-c2ccc(Cl)cc2)nc2ccccc12` was -16.3% (active); that for `CCOC(=O)c1cc(C(=O)c2ccc(Cl)cc2)n2ccc(-c3cc[n+](CC(=O)c4ccc(OC)cc4)cc3)cc12` was 23.4% (inactive).
In the case of `C#CCOc1c(OC)cc(C(=O)/C(C)=C/c2cccc(N=[N+]=[N-])c2)cc1OC`, the growth was 43.7% (inactive).
As to `CCCCC1(O)CCCCC1`, the growth was 101% (inactive).
`Cc1ccc(/C=C2/C(=O)N(C)c3ccc(S(=O)(=O)Nc4ccc(C(C)(C)C)cc4)cc32)s1`: the growth is 55.6% (inactive).
In the case of `COc1cc2ncnc(NC3CCC(O)CC3)c2cc1OC` (stereo not given), the growth was 104% (inactive).
Take `O=C(CI)OCC(COC(=O)CI)OC(=O)CI`: the growth was 50.9% (inactive).
`COc1ccc2nc3cc(Cl)ccc3c(N)c2c1`: the growth was -1.72% (active).
For `O=C(Nc1ccc(OS(=O)(=O)c2ccccc2)cc1)C1CCCCC1`, the growth is 76.4% (inactive).
Consider `NNC(=O)Oc1c(Cl)cc(Cl)cc1[N+](=O)[O-]`, for which the growth is 105% (inactive).
The value for `COc1cc(C2CC(c3ccc4c(c3)OCO4)=NN2c2ccccc2)cc(OC)c1OC` (stereo not given) was 75.7% (inactive); that for `COc1cc(-c2nn(-c3cccc(NC(=O)NCCNC(=O)c4ccccc4)c3)cc2-c2ccncc2)ccc1Cl` was 5.06% (active).
Take `CCCN1CN2C(=O)N3CN(CCC)CN4C(=S)N(C1)C2C34` (stereo not given): the growth was 105% (inactive).
Turning to `Cc1cc(Cl)ccc1Nc1nc(C(F)(F)F)ccc1C(=O)N/N=C/c1cccc(O)c1`, the growth was 24.1% (inactive).
Take `O=C(CCn1cnc2c(cc(-c3ccccc3)n2-c2ccccc2)c1=O)Nc1ccc(F)cc1`: the growth was 79.3% (inactive).
To `CC(=O)[C@H]1CC[C@]2(C)[C@@H]1CC[C@@H]1[C@@]3(C)CC(CCC#N)(CCC#N)C(=O)C(C)(C)[C@@H]3CC[C@]12C` belongs 107% (inactive); to `C[n+]1c2ccccc2nc2ccccc21`, -17.2% (active); to `O=C(O)c1cn(C2CC2)c2cc(N3CCN(C(=O)c4cc(-c5ccc(Cl)cc5)nc5ccccc45)CC3)c(F)cc2c1=O`, 81.8% (inactive).
For `O=S(=O)(Oc1ccc(-c2ccc3sccc3c2)cc1)c1ccc(F)cc1`, the growth is 96.4% (inactive).
In the case of `COc1cc(/C=C2\CCCC3C2=Nc2ccccc2NC3c2cc(OC)c(OC)c(OC)c2)cc(OC)c1OC` (stereo not given), the growth was -10.9% (active).
With `CCn1c(SCc2ccc(C)cc2)nnc1-c1nn(-c2ccc(Cl)cc2Cl)c(-c2ccc(Cl)cc2)c1C`, the growth is -3.78% (active).
Take `O=C(COc1cccc(/C=C2\CSc3ccc(Cl)cc3C2=O)c1)c1ccc(Cl)cc1`: the growth is -25.1% (active).
Take `CCN(CC)CCCOc1cccc2c1C(=O)c1cccc(OCCCN(CC)CC)c1C2=O`: the growth is 18.6% (inactive).
Turning to `O=C1/C=C/[C@@H](O)[C@@H]2C[C@@H](O)C[C@H]2/C=C/CCC[C@H](CCc2ccc(NC(=S)Nc3ccc4c(c3)C(=O)OC43c4ccc(O)cc4Oc4cc(O)ccc43)cc2)O1`, the growth is 12.3% (inactive).
In the case of `COc1cc2cc(Oc3ccc(NC(=O)c4ccc(Cl)c(C(F)(F)F)c4)cc3)c(C)nc2cc1OC`, the growth was 9.15% (active).
With `CS(=O)(=O)c1nccc(-c2c(-c3cccc(OCCc4ccccc4)c3)nc3sccn23)n1`, the growth is 96.9% (inactive).
